Active and inactive are the calls of the source. Unless noted, the rule behind the calls is not given here.

The nature of test [1]: anti-His antibody binders, primary screen, artefact control for SMM control protein annotation, biochemical, small-molecule microarray, 635 nm fluorescence (AID 1128).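 Note: score merges feature fluorescence with signal-to-noise for each printed compound spot.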 Conditions: anti-His Alexa647 antibody binding, higher = more signal.
Test [2] relates to Human papillomavirus type 1a E7 protein (residues 1-88). The test is described as follows: HPV1a E7 small-molecule binders, primary screen, biochemical, small-molecule microarray, residues 1-88, 635 nm (AID 1129). Conditions: small-molecule microarray binding, fluorescence 635 nm; higher = more signal.
Test [3] addresses Focal adhesion kinase 1 (Homo sapiens) (UniProt Q05397). As to the kind of experiment: small-molecule microarray binders of FAK, primary screen, biochemical, 635/667 nm fluorescence, BSA, DTT (AID 1130).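 Note: composite of spot emission at 667 nm and signal to noise over triplicate slides.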 Conditions: PTK2 binding, 635 nm fluorescence, higher = more signal.
The test system of test [4] is Fibrinogen (Alexa647-labelled). As to the kind of experiment: fibrinogen binders on compound microarrays, profiling panel, artefact control for SMM control-protein annotation, biochemical, small-molecule microarray, 635/667 nm fluorescence (AID 1131).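 Note: z-score merges 667 nm fluorescence with per-spot signal-to-noise over triplicate slides.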 Conditions: fibrinogen-A647 binding fluorescence, higher = more signal.
In test [5] the target is Follistatin (Homo sapiens) (UniProt P19883). The test is described as follows: follistatin binders on small-molecule microarrays, primary screen, biochemical, small-molecule microarray, 635/667 nm fluorescence (AID 1132). Conditions: FST binding, 635 nm fluorescence, higher = more signal.
Sequence of Follistatin (Homo sapiens) (P19883 whole entry, looked up): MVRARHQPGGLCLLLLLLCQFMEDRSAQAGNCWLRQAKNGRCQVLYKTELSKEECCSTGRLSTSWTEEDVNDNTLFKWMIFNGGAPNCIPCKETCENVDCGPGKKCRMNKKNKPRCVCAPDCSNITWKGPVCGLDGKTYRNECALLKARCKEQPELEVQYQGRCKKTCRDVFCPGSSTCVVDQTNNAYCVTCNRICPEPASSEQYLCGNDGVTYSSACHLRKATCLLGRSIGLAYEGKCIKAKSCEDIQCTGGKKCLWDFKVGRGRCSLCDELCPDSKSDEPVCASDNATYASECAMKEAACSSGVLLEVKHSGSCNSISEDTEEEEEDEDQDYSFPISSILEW
For test [6], the target named is Fibroblast growth factor 2 (Homo sapiens) (UniProt P09038). The test is described as follows: FGF2 binders on small-molecule microarrays, primary screen, biochemical, small-molecule microarray, 635/667 nm fluorescence (AID 1133). Conditions: small-molecule microarray binding, FGF2, fluorescence 635/667; higher = more signal.
Sequence of Fibroblast growth factor 2 (Homo sapiens) (P09038 whole entry, looked up): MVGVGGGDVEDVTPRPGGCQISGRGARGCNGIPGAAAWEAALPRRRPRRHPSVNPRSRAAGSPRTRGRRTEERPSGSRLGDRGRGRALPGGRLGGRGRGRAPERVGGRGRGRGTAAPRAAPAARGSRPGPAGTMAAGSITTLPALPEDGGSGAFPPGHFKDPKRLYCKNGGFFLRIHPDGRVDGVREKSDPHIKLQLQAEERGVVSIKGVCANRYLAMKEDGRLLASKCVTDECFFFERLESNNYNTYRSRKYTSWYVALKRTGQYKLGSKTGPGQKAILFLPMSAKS
Test [7] is described as follows: mitochondrial membrane potential change in A549 cells, profiling panel, cell-based, JC-1 fluorescence, basal, 24 h, 100 nL (AID 1138).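 Note: A549 lung adenocarcinoma cells under basal conditions with no added stimulus; test concentration not given here.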 Conditions: higher = more signal.
Another test relates to Lefty1. As to the kind of experiment: Lefty1 binders on small-molecule microarrays, primary screen, biochemical, small-molecule microarray, 635/667 nm fluorescence (AID 1139). Conditions: small-molecule microarray binding, fluorescence 635/667; higher = more signal.
Test [8] has as its system wheat germ agglutinin (Triticum aestivum), Alexa647-labelled. As to the kind of experiment: wheat germ agglutinin binders on compound microarrays, profiling panel, artefact control for SMM control-protein annotation, biochemical, small-molecule microarray, 635/667 nm fluorescence (AID 1140).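 Note: score merges 667 nm feature emission with signal to noise over triplicate slides.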 Conditions: WGA-A647 binding, 635 nm fluorescence, higher = more signal.
Test [9] has as its target Luciferin 4-monooxygenase (Photinus pyralis) (UniProt P08659). As to the kind of experiment: firefly luciferase enzyme inhibitors, primary screen, biochemical, luminescence, purified enzyme, 2006 set (AID 1141).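 Note: cell-free assay with purified firefly luciferase at 100 ng per well in PBS; test concentration not given here.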 Conditions: SteadyGlo luminescence, 30 min, higher = more signal, called active from +8 up or from −8 down.
The subject of test [10] is Wnt5a (protein binding on small-molecule microarray). As to the kind of experiment: Wnt5a binders on small-molecule microarray, primary screen, biophysical, 635/667 nm fluorescence (AID 1142).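 Note: fluorescence read at 667 nm with signal to noise per printed feature.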 Conditions: 635 nm fluorescence, higher = more signal.
Test [11] in a line: cell viability in Huh7 cells, primary screen, cytotoxicity control for HCV replication inhibitor project, CellTiter-Glo luminescence, basal, 48 h (AID 1143).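 Note: Huh7 hepatoma cells carrying a hepatitis C replication reporter with no stimulus; test concentration not given here.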 Conditions: Huh7 HCV replicon, higher = more signal, called active from +8 up or from −8 down. For orientation: ATP-based viability assays read luminescence as a measure of living cells.
Test [12] is described as follows: P. aeruginosa biofilm formation inhibitors, primary screen, PAO1 strain, BacTiter-Glo luminescence, LB-PBS (AID 1144). Conditions: 12 h, higher = more signal.
Test [13] can be described thus: CREB reporter modulators without forskolin, primary screen, cell-based, PC12, CRE-LacZ reporter, unstimulated (AID 1145). Conditions: no forskolin, luminescence, 4.5 h, higher = more signal, called active from +8 up or from −8 down.
Test [14] can be described thus: CREB reporter modulators under forskolin, primary screen, cell-based, PC12, CRE-LacZ reporter, forskolin-stimulated (AID 1146).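 Note: PC12 cells with 6xCRE LacZ reporter stimulated by forskolin 10 µM; beta-galactosidase reporter signal reflecting CREB driven transcription.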 Conditions: luminescence, 4.5 h, higher = more signal, called active from +8 up or from −8 down.
In test [15] the target is Streptavidin (Streptomyces avidinii) (UniProt P22629). As to the kind of experiment: streptavidin binders on small-molecule microarray, primary screen, artefact control for SMM compound annotation, biophysical, 635/667 nm fluorescence (AID 1147).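 Note: signal reflects streptavidin binding to arrayed compounds as a control protein.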 Conditions: streptavidin binding, higher = more signal.
Sequence of Streptavidin (Streptomyces avidinii) (P22629 whole entry, looked up): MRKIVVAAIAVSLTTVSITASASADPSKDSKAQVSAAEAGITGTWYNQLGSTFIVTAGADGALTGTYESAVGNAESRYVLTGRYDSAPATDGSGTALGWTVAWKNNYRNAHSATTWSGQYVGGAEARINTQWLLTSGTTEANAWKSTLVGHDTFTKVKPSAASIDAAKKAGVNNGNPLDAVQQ
Test [16] is described as follows: small-molecule binders of probe aInhba, primary screen, biochemical, small-molecule microarray, 635/667 nm fluorescence (AID 1148).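 Note: score merges 667nm spot fluorescence with signal-to-noise for antibody binding to printed compounds.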 Conditions: higher = more signal.
Test [17] has as its target Torsin-1A (Homo sapiens) (UniProt O14656). As to the kind of experiment: torsin A binders from cell lysate, primary screen, small-molecule microarray, wild-type, 635/667 nm (AID 1149). Conditions: COS7 hTOR1A-WT lysate, 635 nm fluorescence, higher = more signal.
Test [18] has the same target. As to the kind of experiment: small-molecule binders of mutant TOR1A in lysate, primary screen, cell lysate, small-molecule microarray, COS7 lysate, 635/667 nm fluorescence (AID 1150).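 Note: score pools 667 nm emission and signal to noise measuring lysate protein binding.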 Conditions: COS7 hTOR1A mutant lysate, 635 nm fluorescence, higher = more signal.
Test [19] has as its system Sonic hedgehog protein (Shh). The test is described as follows: small-molecule binders of Shh protein, primary screen, biochemical, small-molecule microarray, 635/667 nm fluorescence (AID 1151).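 Note: Shh protein binding to compounds spotted on small-molecule microarray slides; score combines spot fluorescence intensity with signal-to-noise across triplicate slides.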 Conditions: small-molecule microarray binding, 635 nm fluorescence; higher = more signal.

Sequence of Focal adhesion kinase 1 (Homo sapiens) (Q05397 whole entry, looked up): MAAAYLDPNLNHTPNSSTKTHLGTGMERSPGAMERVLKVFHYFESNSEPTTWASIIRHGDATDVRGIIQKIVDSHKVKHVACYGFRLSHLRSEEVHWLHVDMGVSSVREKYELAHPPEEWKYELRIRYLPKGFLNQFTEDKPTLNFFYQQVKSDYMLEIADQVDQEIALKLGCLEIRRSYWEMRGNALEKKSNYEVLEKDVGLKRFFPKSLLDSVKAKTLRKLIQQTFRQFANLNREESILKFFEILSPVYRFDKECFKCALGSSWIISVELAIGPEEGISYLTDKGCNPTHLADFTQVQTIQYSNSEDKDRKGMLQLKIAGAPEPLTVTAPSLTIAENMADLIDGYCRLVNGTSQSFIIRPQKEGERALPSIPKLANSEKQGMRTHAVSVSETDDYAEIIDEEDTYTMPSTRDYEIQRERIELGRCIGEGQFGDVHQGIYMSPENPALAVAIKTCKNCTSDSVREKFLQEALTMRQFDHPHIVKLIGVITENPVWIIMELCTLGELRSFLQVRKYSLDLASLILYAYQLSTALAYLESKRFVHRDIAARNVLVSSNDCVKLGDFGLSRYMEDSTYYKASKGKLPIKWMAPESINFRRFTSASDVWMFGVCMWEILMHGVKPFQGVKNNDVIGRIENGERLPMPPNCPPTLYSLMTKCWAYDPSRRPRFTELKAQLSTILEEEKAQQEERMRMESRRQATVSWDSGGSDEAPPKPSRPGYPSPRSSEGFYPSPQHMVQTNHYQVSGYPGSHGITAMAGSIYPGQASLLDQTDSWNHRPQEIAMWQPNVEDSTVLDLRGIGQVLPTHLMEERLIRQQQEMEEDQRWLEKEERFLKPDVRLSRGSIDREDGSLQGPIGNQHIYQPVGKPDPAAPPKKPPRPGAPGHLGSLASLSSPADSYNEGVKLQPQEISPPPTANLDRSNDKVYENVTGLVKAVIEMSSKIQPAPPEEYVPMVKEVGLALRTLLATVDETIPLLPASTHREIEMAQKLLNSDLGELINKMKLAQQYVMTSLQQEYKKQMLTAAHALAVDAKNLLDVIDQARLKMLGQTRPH
Sequence of Torsin-1A (Homo sapiens) (O14656 whole entry, looked up): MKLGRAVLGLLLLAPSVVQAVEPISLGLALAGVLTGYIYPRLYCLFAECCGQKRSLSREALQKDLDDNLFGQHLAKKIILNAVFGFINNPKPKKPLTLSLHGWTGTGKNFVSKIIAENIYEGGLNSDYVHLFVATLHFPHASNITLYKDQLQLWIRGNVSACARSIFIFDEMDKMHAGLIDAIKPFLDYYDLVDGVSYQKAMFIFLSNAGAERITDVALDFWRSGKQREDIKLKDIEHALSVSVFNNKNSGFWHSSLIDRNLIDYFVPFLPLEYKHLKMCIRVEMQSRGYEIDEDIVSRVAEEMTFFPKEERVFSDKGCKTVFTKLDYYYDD
Sequence of Luciferin 4-monooxygenase (Photinus pyralis) (P08659 whole entry, looked up): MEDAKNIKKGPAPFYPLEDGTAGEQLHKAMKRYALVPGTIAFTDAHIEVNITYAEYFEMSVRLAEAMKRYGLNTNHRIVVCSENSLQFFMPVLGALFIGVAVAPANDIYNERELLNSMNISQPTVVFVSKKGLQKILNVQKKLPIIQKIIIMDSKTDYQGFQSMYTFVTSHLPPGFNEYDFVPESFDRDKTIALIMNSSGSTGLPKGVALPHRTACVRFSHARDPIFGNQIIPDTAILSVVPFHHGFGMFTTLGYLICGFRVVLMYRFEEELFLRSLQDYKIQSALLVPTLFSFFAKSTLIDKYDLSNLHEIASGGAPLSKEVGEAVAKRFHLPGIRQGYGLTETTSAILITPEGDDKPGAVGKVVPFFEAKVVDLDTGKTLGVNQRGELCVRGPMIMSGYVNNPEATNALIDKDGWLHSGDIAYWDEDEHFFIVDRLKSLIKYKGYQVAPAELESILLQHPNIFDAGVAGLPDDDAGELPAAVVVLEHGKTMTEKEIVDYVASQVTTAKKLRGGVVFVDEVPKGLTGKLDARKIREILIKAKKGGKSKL

For `COCCOC(=O)N1C(=O)[C@@]2(c3cc(C#Cc4ccc(OC)cc4)ccc31)[C@H](c1ccc(O)cc1)N1[C@H](c3ccccc3)[C@H](c3ccccc3)OC(=O)[C@H]1[C@@H]2C(=O)Nc1nc2ccccc2s1`, the composite z-score in test [1] is 0.513; in test [2], 1.19; in test [3] it was -0.0177; in test [4], 0.939; in [5], 1.26; in [6], 0.499. Also, the composite z-score is 0.617 in the test on Lefty1; 0.649 in [8]; 0.169 in test [10]; 0.302 in test [15]; -0.11 in test [16]; 0.277 with Torsin-1A (Homo sapiens) [17]. Further, the values for the composite z-score (in the test with Torsin-1A (Homo sapiens) [18]; in test [19]) were 0.226 and 1.76, respectively. For the same compound, the z-score in [7] is -2.06; in [9], -0.894 (inactive); in test [11], -1.07 (inactive); in test [12], -0.155 (inactive); in test [13], 0.182 (inactive); in test [14], -0.0609 (inactive).
As for `NC(=O)[C@@H]1[C@H]2C(=O)O[C@H](c3ccccc3)[C@H](c3ccccc3)N2[C@H](c2ccc(O)cc2)[C@@]12C(=O)Nc1ccc(C#CC3=CCCCC3)cc12`, the composite z-score in [1] is 1.43; in test [2], 1.18; in test [3] it was 0.284; in test [4], 0.789; in test [5], 1.02; in [6], -0.201. The composite z-score is 0.847 in the test on Lefty1; 1.03 in test [8]; 0.0867 in test [10]; -0.102 in test [15]; 0.468 in [16]; 0.558 in the test with Torsin-1A (Homo sapiens) [17]. Moreover, the composite z-score with Torsin-1A (Homo sapiens) [18] turned out to be 0.281; in test [19], 2. In addition, the z-score in test [7] was -2.5; in test [9], -0.589 (inactive); in test [11], -5.11 (inactive); in test [12], 0.403 (inactive); in [13] it was 1.17 (inactive); in test [14], 0.117 (inactive).
With `CCOC(=O)C[C@H]1[C@H](OC(=O)c2cc3ccccc3oc2=O)[C@@H](NC(=O)CC(C)C)c2cc(OCCCO)ccc2N1C(=O)c1ccccc1`, the composite z-score in test [1] came to 0.615; in [2], 0.926; in test [3] it was 0.399; in [4], 0.595; in test [5], 0.478; in test [6], 0.427. Further, the composite z-score in the test on Lefty1 is 0.696; in test [8], 0.634; in test [10] it was 0.175; in test [15] it was 0.131; in [16], -0.0986; in the test with Torsin-1A (Homo sapiens) [17] it was 0.272. For the same compound, the results for the composite z-score (with Torsin-1A (Homo sapiens) [18]; in test [19]) were 0.205 and 0.595, respectively. For the same compound, the z-score was -0.399 in test [7]; -0.291 (inactive) in test [9]; -3.29 (inactive) in [11]; 1.25 (inactive) in [12]; 10.4 (active) in test [13]; -1.37 (inactive) in [14].
On to `COC(=O)c1c2oc(c1C(=O)OC)C(=O)NC1(CCCCC1)c1cn(nn1)C[C@H](Cc1ccccc1)NC(=O)N[C@H](CO)CC2`, for which the composite z-score stood at 0.842 in [1]; 0.494 in [2]; 0.244 in test [3]; 0.94 in test [4]; 0.437 in [5]; 0.0141 in [6]. For the same compound, the composite z-score in the test on Lefty1 was 0.609; in test [8], 0.831; in [10] it was -0.151; in [15], 1.05; in test [16], -0.05; with Torsin-1A (Homo sapiens) [17], -0.299. For the same compound, the composite z-score in the test with Torsin-1A (Homo sapiens) [18] came to 0.113; in test [19], 1.32. Moreover, the z-score in test [7] is 0.304; in test [9] it was 0.893 (inactive); in test [11] it was -0.275 (inactive); in [12], -0.926 (inactive); in [13] it was 3.49 (inactive); in [14], -0.696 (inactive).
